Structures are written as SMILES. Results filed as inconclusive are left out. A call without a number means that no potency is given here. Activity calls are given as the source filed them. The call rests on the fitted dose curve; in most records, active means well fitted cell-killing curve with a large enough effect; inconclusive means small, poorly fitted or top-dose-only effect; inactive means flat fitted curve, though single readings scatter. Numbered stars: 1 amine (or outer) side, 2 acyl side, 3 side chain; on linkers, the order of the positions; unused ones are H or OH. Bridge positions count the residues as written; N and C are the ends. Square brackets hold non-standard residues; d marks the D form. Peptide text beside a SMILES is read from it. I, II: the chains in the order shown. Actinocin(9to1) = Cc1c2oc3c(C)ccc(C(=O)[*:1])c3nc-2c(C(=O)[*:2])c(N)c1=O; NMeV = CN[C@H](C(=O)O)C(C)C; Sar = CNCC(=O)O
Potency means the concentration at half of the fitted maximal effect.

This assay in a line: Cell Viability - LYMP2-020 (AID 986). Further: nearly all actives have a fitted effect of over 55% in size. The following applies: series mostly up to 92.2 µM. The source says:
NIH Chemical Genomics Center [NCGC]
NIH Molecular Libraries Screening Centers Network [MLSCN]
National Institutes of Environmental Health Sciences [NIEHS]
National Toxicology Program [NTP]
We have developed a 1536-well cell-based assay for quantitative high throughput screening (qHTS) against a number of cell lines to determine in vitro cytotoxicity of small molecules. This particular assay uses a human lymphoblastoid cell line (LYMP2-020) purchased from Coriell Institute for Medical Research.
NCGC Assay Protocol Summary:
The CellTiter-Glo luminescent cell viability assay (Promega) is a homogeneous method to measure the number of viable cells in culture. The end point readout of this assay is based on quantitation of intracellular ATP, an indicator of metabolic activity, using the luciferase reaction. Luciferase catalyzes the oxidation of beetle Luciferin to oxyluciferin and light in the presence of ATP. The luminescent signal is proportional to amount of ATP present.
Using the CellTiter-Glo luminescent cell viability assay, the amount of cellular ATP was measured in the lymphoblastoid cell line with complete culture medium following compound treatment for 24 hours. The assay was performed in opaque white Kalypsys 1536-well plates. In the screen, tetraoctylammonium bromide was used as positive control. Library compounds were measured for their ability to cause acute toxicity in the cell line, as reflected by a decrease in intracellular ATP levels, in a concentration-dependent manner. […] AC50 values were determined from concentration-response data modeled with the standard Hill equation.
qHTS protocol for CellTiter Glo lymphoblastoid cellular assay
[Step] [Parameter] [Value] [Description]
1. Reagent; 5 uL; 2500 lymphoblastoid cells/well
2. Time; 5 hr; 37 C incubation
4. Controls; 23 nL; Tetraoctylammonium bromide 6.4pM to 92 uM
5. Time; 24 hr; 37 C incubation
6. Reagent; 5 uL; CellTiter Glo reagent
7. Time; 30 min; Room Temperature
8. Detection; Luminescence; Viewlux plate reader
Keywords: cell viability, cytotoxicity, lymphoblastoid cell line, luminescence, NTPHTS, NTPHTS_NCGC, NIEHS, DSSTox, MLSMR, MLSCN, NIH Roadmap, qHTS, NCGC
With `COc1cccc2c1C(=O)c1c(O)c3c(c(O)c1C2=O)C[C@@](O)(C(C)=O)C[C@@H]3O[C@H]1C[C@H](N)[C@H](O)[C@H](C)O1`, the Potency is 0.501 µM (active).

On to `NC(=NCCCCCCN=C(N)/N=C(\N)Nc1ccc(Cl)cc1)/N=C(\N)Nc1ccc(Cl)cc1`, for which the Potency was 39.8 µM (active).

`COC1=CC(=O)C[C@@H](C)[C@]12Oc1c(Cl)c(OC)cc(OC)c1C2=O`: the Potency result is “inactive”.

Consider `O=C(O)CCCCC(=O)O`, for which the Potency result was “inactive”.

As to `CN(C)/N=N/c1nc[nH]c1C(N)=O`, the Potency result was “inactive”.

Turning to `O=c1ccc2ccccc2o1`, the Potency entry is “inactive”.

As to `C=CCc1ccc(O)c(OC)c1`, the Potency result is “inactive”.

Take `O=C1OC(c2ccc(O)cc2)(c2ccc(O)cc2)c2ccccc21`: the Potency entry is “inactive”.

`CCCCCCc1ccc(O)cc1O`: the Potency result is “inactive”.

As to `Oc1c(Cl)cc(Cl)cc1Sc1cc(Cl)cc(Cl)c1O`, the Potency is 31.6 µM (active).

`CC(=O)Oc1ccc(C(c2ccc(OC(C)=O)cc2)c2ccccn2)cc1`: the Potency entry was “inactive”.

Take `Cc1c2oc3c(C)ccc(C(=O)N[C@@H]4C(=O)N[C@H](C(C)C)C(=O)N5CCC[C@H]5C(=O)N(C)CC(=O)N(C)[C@@H](C(C)C)C(=O)O[C@@H]4C)c3nc-2c(C(=O)N[C@@H]2C(=O)N[C@H](C(C)C)C(=O)N3CCC[C@H]3C(=O)N(C)CC(=O)N(C)[C@@H](C(C)C)C(=O)O[C@@H]2C)c(N)c1=O` (I: T[dV]P[Sar][NMeV] / II: T[dV]P[Sar][NMeV]; ester I:1-I:C, II:1-II:C; linker I:N-II:N via Actinocin(9to1)): the Potency was 0.0063 µM (active).

As for `CC(O)C(=O)O` (centres undefined), the Potency entry is “inactive”.

For the compound `Nc1ccc(C(=O)O)cc1`, the Potency result was “inactive”.

Consider `CC(C)(C)CC(C)(C)c1ccc(OCCOCC[N+](C)(C)Cc2ccccc2)cc1`, for which the Potency is 25.1 µM (active).

Take `COc1cccc2c1C(=O)c1c(O)c3c(c(O)c1C2=O)C[C@@](O)(C(=O)CO)C[C@@H]3O[C@H]1C[C@H](N)[C@H](O)[C@H](C)O1`: the Potency is 0.316 µM (active).

On to `C[C@]12CC[C@@H]3c4ccc(O)cc4CC[C@H]3[C@@H]1CC[C@@H]2O`, for which the Potency entry is “inactive”.

Consider `Oc1ccc(O)cc1`, for which the Potency was 50.1 µM (active).

On to `CC/C(=C(/CC)c1ccc(O)cc1)c1ccc(O)cc1`, for which the Potency entry was “inactive”.

Values taken from PubChem BioAssay (NCATS).
